Among the data in PubChem BioAssay (NCATS) are Potency values, retold here.

Records with an inconclusive call do not appear. Entries that show only a call come without a potency. Active and inactive are the calls of the source. The call rests on the fitted dose curve; in most records, active means well fitted cell-killing curve with a large enough effect; inconclusive means small, poorly fitted or top-dose-only effect, or effect the other way; inactive means no such curve, though single readings can be large or run the other way.
Potency means the concentration at half of the fitted maximal effect.

A short description of this experiment: Quantitative High-Throughput drug screen in 47 multiple myeloma cell lines against the NCATS MIPE library collection: KMS28PE_JCRB cell viability assay (AID 1918983). Further: nearly all actives have a fitted effect of over 35% in size. The conditions noted are these: KMS28PE multiple myeloma viability, CellTiter-Glo ATP, 48 h; series mostly up to 45.8 µM. An outline of the steps:
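qHTS format: cells plated (500/well), pin-dosed with MIPE 4.0 compounds, kept 48 h at 37 °C. Readout was CellTiter-Glo luminescence, median RLU.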
On the technique in general: In ATP-based viability assays light output follows the ATP content of the culture.
As for `CCCNCC(O)COc1ccccc1C(=O)CCc1ccccc1` (configuration not stated), the Potency entry is “inactive”.
As for `Clc1ccc2c(c1)C(N1CCNCC1)=Nc1ccccc1O2`, the figure is 18.7 µM (active).
As for `CCOC(=O)C(C)(C)Oc1ccc(Cl)cc1`, the entry is “inactive”.
Under `Nc1c2c(nc3ccccc13)CCCC2` stands 14.8 µM (active); under `O=C(CCCN1CCC(O)(c2ccc(Cl)cc2)CC1)c1ccc(F)cc1`, 16.6 µM (active).
As for `CC(C)(Oc1ccc(C2CC2(Cl)Cl)cc1)C(=O)O` (configuration not stated), the Potency result was “inactive”.
Under `CCOC(=O)c1ncn2c1CN(C)C(=O)c1cc(F)ccc1-2` stands “inactive”; under `Clc1ccc2nsnc2c1NC1=NCCN1`, “inactive”; under `COc1cc2nc(N3CCN(C(=O)c4ccco4)CC3)nc(N)c2cc1OC`, 26.4 µM (active).
As for `Cc1cc(C(C)(C)C)c(O)c(C)c1CC1=NCCN1`, the entry is “inactive”; as for `CC(C)Cc1ccc(C(C)C(=O)O)cc1` (configuration not stated), “inactive”.
With `C[C@@H]1CC(=O)NN=C1c1ccc(NN=C(C#N)C#N)cc1`, the Potency was 23.5 µM (active).
As for `NC12CC3CC(CC(C3)C1)C2`, the entry is “inactive”; as for `CC12CC3CC(C)(C1)CC(N)(C3)C2`, “inactive”; as for `OCCN(CCO)c1nc(N2CCCCC2)c2nc(N(CCO)CCO)nc(N3CCCCC3)c2n1`, 20.9 µM (active).
As for `Cn1c(=O)c2c(ncn2C)n(C)c1=O`, the entry is “inactive”; as for `O=c1c(O)c(-c2ccc(O)c(O)c2)oc2cc(O)cc(O)c12`, “inactive”; as for `CN(Cc1cnc2nc(N)nc(N)c2n1)c1ccc(C(=O)N[C@@H](CCC(=O)O)C(=O)O)cc1`, 16.6 µM (active).
Under `NS(=O)(=O)c1cc2c(cc1Cl)NCNS2(=O)=O` stands “inactive”; under `CCOC(=O)Nc1ccc(NCc2ccc(F)cc2)nc1N`, “inactive”.
Consider `NC(=O)OCC(COC(N)=O)c1ccccc1`, for which the Potency entry is “inactive”.
With `COc1cc2nc(N3CCN(C(=O)C4COc5ccccc5O4)CC3)nc(N)c2cc1OC` (configuration not stated), the Potency is 23.5 µM (active).
